The results in this text go back to PubChem BioAssay (NCI).

This is part of a sample that, as a whole, favours compounds with a hit. Of some 83,000 tested, about 20% had one in any assay.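 A percent growth of 40 corresponds to 60% growth inhibition; 0 means no net growth; -100 means all cells died. Active threshold: below 10.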 Values without a mark were called inactive. Calls of active or inactive are those of the source.

One assay concerns SF-268 CNS. The assay is described as follows: NCI-60 one-dose screen, 48 h (100 = growth as untreated, 0 = no growth, -100 = all killed). The settings on record: 10 µM unless noted.
In the case of `CCOP(=O)(OCC)c1nc(-c2ccccc2)oc1NCc1cccnc1`, the growth is 104%.

For `C/C(=C(/c1ccc(Cl)cc1)c1ccc(OCCN2CCCC2)cc1)c1ccc(Cl)cc1`, the growth was 91.5%.

Regarding `CC(C)=CCC[C@](C)(O)[C@H]1CC[C@]2(C)[C@@H]1CC[C@@H]1[C@@]3(C)Cc4nccnc4C(C)(C)[C@@H]3CC[C@]12C`, the growth is 86.5%.

As to `CC1=Nc2cnc(Nc3ccc(OCCN4CCCC4)cc3)nc2Nc2ccccc21`, the growth is 63.9%.

A further assay has as its system SF-295 CNS. The assay is described as above. The settings on record: 10 µM unless noted.
Take `CCSc1nc(NC)c2cc(-c3ccc(C(F)(F)F)cc3)ccc2n1`: the growth is 102%.

In the case of `Cc1nc(-c2ccccc2)cc2c(O)c(C(=O)NN)[nH]c(=O)c12`, the growth is 111%.

`Cc1ccc(S(=O)(=O)N2CCCC2CO)cc1` (centres undefined): the growth was 112%.

As for `CCOC(=O)c1cc(-c2ccc([N+](=O)[O-])cc2)n(-c2ccc(C(=O)O)c(O)c2)c1C`, the growth is 69.8%.

For `COc1cc(CNS(=O)(=O)c2ccc(C)cc2)ccc1OCc1cn(-c2ccc(Br)cc2)nn1`, the growth was 97.2%.

In the case of `O=C(/C=C/c1ccccc1)c1cccc(OCCCOc2cccc(C(=O)/C=C/c3ccccc3)c2)c1`, the growth was 94.2%.

With `C=CCc1c(O)c(C(=O)/C=C/c2ccc(Cl)cc2)c(OC)c2ccoc12`, the growth is 33.1%.

For the compound `COc1ccc(-c2nc3c(c(-c4ccccc4)nn3-c3ccccc3)c(-c3ccc(N4CCOCC4)cc3)c2C#N)cc1`, the growth was 91.6%.

Take `O=C1/C(=C/c2ccc(Cl)cc2)COc2ccc(O)c(O)c21`: the growth was 77.1%.

`CN(C)c1ccc(Nc2cc(-c3cccc(OC(F)(F)F)c3)nc3ccc(N4CCCC4)cc23)cc1`: the growth is 108%.

As for `O=C(c1ccc(-c2nc(CSc3nc4ccccc4s3)no2)cc1)N1CCSCC1`, the growth was 40.6%.

For the compound `N=C(N)c1ccc(-c2ccc(-c3ccc(Cl)cc3)s2)nc1`, the growth was 27.1%.

On to `COC(=O)c1c2c(c(C)[n+]([O-])c1C)C(=O)C=C(NCc1ccc(OC)cc1)C2=O`, for which the growth was -62.5% (active).

As for `O=C1/C(=C/c2ccc(Cl)cc2)COc2ccc(O)cc21`, the growth is 101%.

Regarding `Cc1cccc2c1NC(=O)C2(c1ccc(O)cc1)c1ccc(O)cc1`, the growth is 73.1%.

Regarding `CN1CCN(Cc2ccc3c(NNC(=O)c4ccccc4)nc4cc(F)ccc4n23)CC1`, the growth is 16.2%.

For the compound `COc1ccc2[nH]cc(-c3nc(-c4cn(C)c5c(Cl)nccc45)cs3)c2c1`, the growth was 37.9%.

With `O=C(CCc1nnc(Cn2cnc3nc[nH]c3c2=O)o1)c1nc2ncccc2[nH]1`, the growth was 101%.

With `CC1=Nc2cnc(Nc3ccc(OCCN4CCCCC4)cc3)nc2Nc2ccccc21`, the growth was 76.5%.

As for `Cc1nc2ncnc(Cl)c2[nH]1`, the growth is 107%.

Turning to `CC(C)(C)[Si](C)(C)O[C@H]1C(=O)C=CN2CC=C[C@@H]12`, the growth was 94.1% [100 µM].

For the compound `c1cnc2[nH]cc(-c3csc(-c4cn(CCCN5CCOCC5)c5ccccc45)n3)c2c1`, the growth was 16.7%.

Take `Cc1ccccc1Cn1cnc2ccc(-c3cc(NC(=O)c4ccc(NC5CCN(C)CC5)cc4)n[nH]3)cc21`: the growth was 89.9%.

In the case of `COC(C(=O)[C@@H](O)[C@@H](C)O)[C@@H]1Cc2cc3cc(O[C@H]4C[C@@H](O[C@H]5C[C@@H](O)[C@H](O)C(C)O5)[C@H](O)C(C)O4)cc(O)c3c(O)c2C(=O)[C@H]1O[C@H]1C[C@@H](O[C@H]2C[C@@H](O[C@H]3C[C@@H](OC)[C@H](O)C(C)O3)[C@@H](O)C(C)O2)[C@H](O)C(C)O1` (some centres undefined), the growth was 30.7%.

On to `Cc1cc(Cl)ccc1Nc1nc(C(F)(F)F)ccc1C(=O)N/N=C/c1ccc([N+](=O)[O-])cc1`, for which the growth is -56.4% (active).

As for `COc1cc(N2C(=O)[C@H](O)C2c2ccc(SC)cc2)cc(OC)c1OC` (some centres undefined), the growth was 10.1%.

For `Fc1cc2c(cc1Cl)N(c1ncnc3ccc(-c4cnc5[nH]ncc5c4)cc13)CC2`, the growth is 72.9%.

Consider `COc1ccccc1NC(=O)Cn1cc(CN2CCN(c3ccnc4cc(Cl)ccc34)CC2)nn1`, for which the growth is 100%.

As to `COc1cc(CNC(=O)CCCC/C=C/C(C)C)ccc1OCc1nnc(Nc2ccc([N+](=O)[O-])cc2)o1`, the growth is 64.9%.

As to `O=C(NCCCN1CCOCC1)c1cccc(N2C(=O)/C(=C/c3ccc(F)cc3)SC2=S)c1`, the growth was 95.5%.

For the compound `O=C(CSc1nnc2n1S(=O)(=O)c1ccccc1N2c1ccccc1)Nc1nc2ccc(F)cc2s1`, the growth is 91.5%.

`N#Cc1nc(-c2ccccc2)oc1S(=O)(=O)N1CCOCC1`: the growth is 98.5%.

`CC(C)c1ccc(COCc2cc(CN3CCCC3)c(O)c3ncccc23)cc1`: the growth was 4.84% (active).

For `Cc1cc(N)c2cc(NC(=O)/C=C\c3ccccc3Cl)ccc2n1`, the growth is -80.4% (active).

As to `COc1ccc(Cc2cc(-c3ccccc3)nn(Cc3ccccc3)c2=O)cc1OC`, the growth is 28.8%.

On to `O=C1/C(=C/c2ccc(F)cc2)COc2ccc(O)cc21`, for which the growth is 104%.

Turning to `CCOP(=O)(OCC)c1nc(-c2ccccc2)oc1NCc1cccnc1`, the growth was 106%.

As to `C/C(=C(/c1ccc(Cl)cc1)c1ccc(OCCN2CCCC2)cc1)c1ccc(Cl)cc1`, the growth is 100%.

For `CC(C)=CCC[C@](C)(O)[C@H]1CC[C@]2(C)[C@@H]1CC[C@@H]1[C@@]3(C)Cc4nccnc4C(C)(C)[C@@H]3CC[C@]12C`, the growth was 95.2%.

As for `CC1=Nc2cnc(Nc3ccc(OCCN4CCCC4)cc3)nc2Nc2ccccc21`, the growth was 85.6%.
